Screening results deposited in PubChem by National Center for Advancing Translational Sciences (NCATS).
In the library only some 21% were active in any assay of this set; here they are far more common.
SARS PLpro yeast = blocks SARS-CoV papain-like protease in a yeast assay; Potency, µM (titrated, usually from 32.9 µM), most hits filed as activators; actives 0.19% (n = 330,000); S. cerevisiae expressing SARS-CoV PLpro, growth rescue; calls by dose curve; also: nearly all actives have a fitted effect of over 55% in size
Pf growth 96h = P. falciparum growth inhibition at 96 hour, primary screen for plastid delayed-death inhibitors; P. falciparum luciferase reporter growth, 96 h; Potency, µM (highest dose often 28.7 µM), actives largely listed as inhibitors; actives 6.9% (n = 320,000)
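Two parasite generations (96 h, 37 C, 5% CO2) of compound exposure in infected erythrocytes (0.05% parasitemia, 2% hematocrit). Luciferase-reporter P. falciparum; decreased luminescence indicates inhibited growth, aimed at apicoplast-acting delayed death.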
Shiga toxin inh = Shiga toxin inhibition. inhibition, % at 38.7 µM. Vero cells, Shiga toxin protein synthesis inhibition reporter. actives 9.2% (n = 290,000); in the data active = inhibition mostly above about 28%, no sharp cut-off; inactive = mostly below about 43%
NS1 function inh = inhibitors of influenza NS1 protein function; actives 0.4% (n = 270,000); Potency, µM (top dose mostly 46.1 µM); AID 2326; calls by dose curve; also: actives are rising curves; nearly all actives have a fitted effect of over 50% in size
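A cell-based growth assay was used: compounds that relieve NS1-induced slow growth of budding yeast raise OD600. Assay medium was yeast nitrogen base with ammonium sulphate and -URA supplement, pH 6.0, with 2% galactose.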
Pf growth 48h = P. falciparum growth inhibition at 48 hours (one generation); actives 5.9% (n = 310,000); P. falciparum luciferase growth in erythrocytes, 48 h; Potency, µM (highest dose often 28.7 µM), usual class: inhibitors
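First compound was added to culture medium, then infected red cells at 0.1% parasitemia and 2% hematocrit (final). After incubation at 37 C under 5% CO2, luciferase detection reagent was dispensed and light output recorded.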
Cycloheximide cs = counter-screen for Shiga toxin inhibitors: cycloheximide protein synthesis inhibition | max response, % | actives 12% (n = 300,000) | cell reporter, cycloheximide protein synthesis inhibition counterscreen | AID 2314; in the data active = max response mostly above about 13%, no sharp cut-off; inactive = mostly below about 14%; also: read at 38.3 µM for the half of the compounds with a filed dose
Each line names hits and unclear results; the compound was inactive in the other large screens. Unless noted, calls follow the shape of the dose curve; as a rule, active = well fitted inhibition curve with a large enough effect; inconclusive = small, poorly fitted or top-dose-only effect, or another doubt; inactive = no such curve, though single readings can be large or run the other way.

COc1ccc(C(C(=O)NC2CCCC2)N(C(=O)c2csnn2)C2CCCC2)cc1 (stereo unspecified)	Pf growth 96h inconclusive
COc1ccccc1NS(=O)(=O)c1cccc(C(=O)NCC(c2ccco2)N(C)C)c1 (stereo unspecified)	Pf growth 48h inconclusive (no result: Shiga toxin inh, NS1 function inh, Cycloheximide cs)
Cc1ccc2c(CN3C(=O)NC(C)(c4ccc5c(c4)OCO5)C3=O)cc(=O)oc2c1 (stereo unspecified)	Pf growth 96h inconclusive, Pf growth 48h 4.15µM
CCOC(=O)C1CCCN(C(=O)CSCc2ccccc2)C1 (stereo unspecified)	Pf growth 96h inconclusive, Shiga toxin inh 52.2, Cycloheximide cs 44.2
O=C(c1ccco1)N1CCN(c2c([N+](=O)[O-])nn(-c3ccc(Cl)cc3)[n+]2[O-])CC1	SARS PLpro yeast inconclusive (no result: NS1 function inh)
CCOC(=O)c1sc2nc(CSc3ccccc3)nc(NCCN(C)C)c2c1C	Pf growth 96h inconclusive, Pf growth 48h inconclusive (no result: NS1 function inh)
O=C(NC1CCCCCC1)c1ccc(Br)o1	none
CCOC(=O)CSc1nc2cc(OCC)ccc2cc1C#N	Shiga toxin inh 88, Cycloheximide cs 65 (no result: Pf growth 96h)
Cc1ccc(N=Nc2c(N)n[nH]c2N)cc1	Shiga toxin inh 49.2, Cycloheximide cs 41.4
COc1ccc(CNCc2ccco2)cc1OCc1ccccc1	Shiga toxin inh 89.8, NS1 function inh inconclusive, Cycloheximide cs 40.9
COc1ccccc1OCCn1c(=O)sc2ccccc21	none
Cn1c(SCC(=O)c2ccc(O)cc2O)nnc1-c1ccccc1	none
O=C(O)CCCCCNC(=O)Nc1ccc2c(c1)OCCO2	none (no result: Pf growth 96h)
CN(C)CCN1C(=O)c2oc3ccc(Cl)cc3c(=O)c2C1c1cccc(Br)c1 (stereo unspecified)	Pf growth 48h 1.9µM
CC(C)(C)c1csc(SCC(=O)Nc2ccc(Cl)cn2)n1	Pf growth 96h inconclusive, Pf growth 48h 11.7µM
CCCCOC(=O)c1ccc(NC(=S)NC(=O)c2c(Br)c(C)nn2C)cc1	Pf growth 96h inconclusive
COCCn1c(C)cc(C(=O)COC(=O)CCS(=O)(=O)c2ccc(C)cc2)c1C	none (no result: SARS PLpro yeast, Shiga toxin inh, NS1 function inh, Cycloheximide cs)
CCOC(=O)C1(Cc2cccc(Cl)c2)CCCN(C2CCN(C(C)=O)CC2)C1 (stereo unspecified)	Pf growth 48h inconclusive
O=C(CN1CCN(C(=O)C2CCCO2)CC1)Nc1ccc(Br)cc1 (stereo unspecified)	none
CN(C)c1cc[n+](CC(=O)Nc2ccc(Cl)c([N+](=O)[O-])c2)cc1	Pf growth 48h 1.17µM (no result: Shiga toxin inh)
O=C(Nc1ccsc1C(=O)NC1CCCCC1)c1ccccc1	Pf growth 96h inconclusive, Pf growth 48h 7.4µM
Cc1cc(-c2ccccc2)nc(Oc2ccc(C(C)(C)C)cc2)c1S(C)(=O)=O	Pf growth 96h 13.1µM, Pf growth 48h inconclusive
Brc1cc2c(cc1-c1nc3ccccc3s1)OCO2	Shiga toxin inh 65, Cycloheximide cs 33
CCOC(=O)CC(NC(=O)c1cccc2c1C(=O)N(Cc1cccnc1)C2)c1ccc(OC(C)C)cc1 (stereo unspecified)	Pf growth 96h inconclusive, Pf growth 48h 9.3µM (no result: NS1 function inh)
CCOc1ccc(C(=O)Nc2nc3ccccc3[nH]2)cc1OCC	Pf growth 96h inconclusive, Shiga toxin inh 105, Pf growth 48h inconclusive, Cycloheximide cs 51 (no result: NS1 function inh)
Cc1ccc2nc(-c3ccc(S(=O)(=O)N4CCCCC4)cc3)cn2c1	Shiga toxin inh 66.2, Cycloheximide cs 25.0
Cc1ccc(C(=O)C(C)OC(=O)Cn2cnc3c2c(=O)n(C)c(=O)n3C)cc1 (stereo unspecified)	Pf growth 48h inconclusive (no result: Shiga toxin inh, NS1 function inh, Cycloheximide cs)
CCSc1nc(C)c(C(C)=O)cc1C#N	none (no result: Pf growth 48h)
O=C(COc1coc(CN2CCc3ccccc32)cc1=O)Nc1ccccc1	Pf growth 48h inconclusive (no result: Shiga toxin inh, NS1 function inh, Cycloheximide cs)
COC(=O)CC/C(O)=C1/C(=N)CC(C)(C)CC1=O	none (no result: Pf growth 96h)
Cc1ccc(NC(=O)OCc2cccs2)cc1	Shiga toxin inh 80.7, Cycloheximide cs 21.6
O=C(c1cccs1)N1CCOCC1	none
COc1cc(CC(=O)OCC(=O)Nc2cccc([N+](=O)[O-])c2)cc(OC)c1OC	none
O=C(O/N=C/c1ccc2c(c1)OCO2)c1ccccc1Cl	Shiga toxin inh 132, Cycloheximide cs 55
Cc1ccccc1OCCn1c(=O)sc2ccccc21	Pf growth 48h 13µM
CCOC(=O)N1CCN(c2ncnc3scc(-c4ccccc4)c23)CC1	Pf growth 96h inconclusive, Pf growth 48h inconclusive
Cn1cccc1CNC(=O)Nc1ccc(Cl)cc1	Shiga toxin inh 59, Cycloheximide cs 49
